CYP2C19 inhib – blockers of cytochrome P450 2C19 activity – biochemical, luminescence, ADME assay, primary screen | P33261 | inhibition, % at 5 µM | CYP2C19 Supersomes, luciferin-H EGE luminescence, 30 min | 96,000 compounds, 21% hits;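 active = CYP2C19 inhibition above a set limit at 5 µM in the primary screen, cut at about 50% in these data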;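 note: plate controls were negative control wells for no effect and 2.5 mM tranylcypromine positive control for full effect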
PTK2B oligo ant – antagonists of Pyk2 self-association, primary screen, Q293 cells, FERM NanoBiT luminescence, HTS; Protein-tyrosine kinase 2-beta (Homo sapiens), Q14289; hits give low values; z-score (the deposit names both 25 µM and 10 µM); 99,000 compounds, 0.83% hits; AID 1347419, 2020;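 active = Z-score of -3 or lower, scaled per plate to the spread of control and sample wells; inactive = z-score above -3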;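 note: negative z-score means lost luminescence so less FERM oligomerization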
CYP2C9 activ – human CYP2C9 activators, primary screen, biochemical, luminescence; recombinant CYP2C9, luciferin-H conversion; hits give high values; factor 1 = untreated enzyme, 0 = blocked; activation factor at 5 µM; AID 1024, 2008; Cytochrome P450 2C9 (Homo sapiens), P11712; 96,000 compounds, 1.4% hits;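 active = activation factor of 2 or more for CYP2C9 at a 5 µM dose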;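 note: 0 = sulfaphenazole-blocked wells and 1 = vehicle-only wells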
CYP2C19 activ – human CYP2C19 activators, primary screen, biochemical, luminescence; activation factor at 5 µM; Cytochrome P450 2C19 (Homo sapiens), P33261; recombinant CYP2C19, luciferin-H EGE luminescence; hits give high values; 0 = fully inhibited enzyme, 1 = untreated enzyme; 96,000 tested, under 10 active; AID 1025, 2008;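 active = activation factor of at least 2 at 5 µM in the primary screen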;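 note: 0 = wells with 2.5 mM tranylcypromine and 1 = vehicle-only wells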
CYP2C9 inhib – blockers of cytochrome P450 2C9 activity – biochemical, luminescence, ADME assay, primary screen; CYP2C9 Supersomes, luciferin-H conversion; 96,000 compounds, 20% hits; inhibition, % at 5 µM;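 active = blocking of liver enzyme CYP2C9 beyond about 50% at 5 µM, limit read from the data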
Active calls of the source: *; . = not tested or not shown. Sampled rows, rich in hits. Any-hit rate of the full collection: about 28%.

SMILES	CYP2C19 inhib	PTK2B oligo ant	CYP2C9 activ	CYP2C19 activ	CYP2C9 inhib
CCOn1c(=O)c(-c2cccs2)[n+]([O-])c2ccccc21	57.5*	-0.83	0.5	0.4	52.8*
Cc1noc(C)c1S(=O)(=O)N1CCC(Cc2ccccc2)CC1	21.3	-0.67	0.4	0.8	58.9*
Cc1ccccc1NC(=O)C1CCCN(S(=O)(=O)c2cnc[nH]2)C1 (stereo not drawn)	63.5*	.	0.4	0.4	56.3*
CCOC(=O)N1CCN(CC(=O)Nc2cc3c(cc2C(C)=O)OCO3)CC1	15.1	.	0.2	0.8	79.6*
c1csc(-c2nn3c(C4COc5ccccc5O4)nnc3s2)c1 (stereo not drawn)	57.9*	-0.2	0.5	0.4	51.2*
Cc1ccc(S(=O)(=O)N2CCCC2C(=O)O)cc1 (stereo not drawn)	-5.8	-0.06	1.2	1.1	-22.0
Cc1cccc(NC(=S)N2CCC(c3nc4ccccc4o3)CC2)c1C	24.9	0.22	0.8	0.8	17.7
CC1CC(C)CN(C(=O)CSc2nc(Cc3cccs3)nc3ccccc23)C1 (stereo not drawn)	27.6	1.62	0.3	0.7	71.6*
O=C(Nn1cnnc1)C1Cc2ccccc2CN1S(=O)(=O)c1ccc(F)cc1 (stereo not drawn)	36.6	0.87	0.8	0.6	16.8
CCOC(=O)c1sc2nc(NC(=O)C3CCCCC3)sc2c1C	-3.5	.	0.9	1	8.3
Cn1c(NC(=O)c2ccccc2)c(-c2ccccn2)c(=O)c2ccccc21	-10.6	-0.87	0.7	1.1	27.7
COC(=O)CNC(c1ccccc1)c1cc(Br)ccc1NS(=O)(=O)c1ccc(C)cc1 (stereo not drawn)	.	-1.06	.	.	.
C=CCOc1ccccc1CNn1nnnc1N	35.4	0.54	1.1	0.6	-6.6
CCCOc1ccc(C(=O)CCC(=O)OCC(=O)N2CC(=O)Nc3ccccc32)cc1	10.1	1.01	0.8	0.9	21.5
COc1ccc(CCC(=O)N2CCc3ccccc32)cc1	59.7*	-1.19	1	0.4	-2.3
CN1CCN(C2=C(Cl)C(=O)N(C3CCCCC3)C2=O)CC1	93.5*	-0.29	1	0.1	2.3
O=C(Cc1ccccc1)Nc1ccccc1Sc1ccccc1	.	-0.97	.	.	.
COc1ccc(OCC(=O)Nc2ccc(S(=O)(=O)N3CCCCCC3)cc2)cc1	30.3	-1.1	0.1	0.7	86.4*
Cc1ccc(C2C3=C(CC(C)(C)CC3=O)N(CCN3CCOCC3)C3=C2C(=O)CC(C)(C)C3)cc1	-10.4	2.44	1.1	1.1	-6.5
CCOc1ccc(-c2nnc(-c3snc(-c4ccc(F)cc4)c3N=CN(C)C)o2)cc1	-6.3	-0.3	1.1	1.1	-7.7
Cc1ccc(N=c2oc3cc(O)ccc3cc2C(N)=O)cc1	12.6	-1.42	0.3	0.9	65.9*
CCOC(=O)N1CCN(c2ccc(S(=O)(=O)N(Cc3ccccc3)Cc3ccccc3)cn2)CC1	4.4	-0.73	0.5	1	48.0
CCC(C)(C)NC(=O)CN(Cc1cccs1)C(=O)CNS(=O)(=O)c1ccc(C)cc1	-0.7	-0.47	1.1	1	-13.4
CCOCC(=O)N1CCN(c2ccc([N+](=O)[O-])cc2)CC1	.	0.91	.	.	.
CSc1ccccc1NC(=O)COc1ccccc1Cl	76.8*	-0.8	0.4	0.2	58.7*
SMILES	CYP2C19 inhib	PTK2B oligo ant	CYP2C9 activ	CYP2C19 activ	CYP2C9 inhib
CC(C)c1ccccc1OCCNS(C)(=O)=O	50.9*	0.74	1.2	0.5	-16.0
COC(=O)C1=C(C)N(CC2CCCO2)C(=O)/C1=C\c1ccc(O)cc1 (stereo not drawn)	50.0*	-0.04	0.4	0.5	62.7*
C=CCn1c(SCC(=O)N2CC(=O)Nc3ccccc32)nc2scc(-c3cccs3)c2c1=O	62.6*	-2.11	0.2	0.4	83.0*
COC(=O)c1sccc1NC(=O)CSc1ccccc1NS(=O)(=O)c1ccc(Br)cc1	18.7	0.37	0.2	0.8	79.8*
COC(=O)c1c(NC(=O)CCCC(=O)O)sc2c1CCC2	0.1	0.23	1.2	1	-19.6
Cc1cc2cc(CCNC(=O)CC(C)(C)C)c(=O)[nH]c2cc1C	-11.1	.	1.2	1.1	-16.2
Cc1cc(C)n(CC(O)Cn2c3ccc(Cl)cc3c3cc(Cl)ccc32)c(=O)n1 (stereo not drawn)	57.8*	-1.39	0.1	0.4	94.7*
O=C(CCC(=O)c1cccs1)Nc1ccccc1F	52.2*	0.5	0.9	0.5	12.6
CCn1c(SCC(=O)Nc2sc3c(c2C#N)CCCC3)nnc1-c1ccncc1	.	-1.35	.	.	.
Cc1ccc(S(=O)(=O)N2Cc3ccccc3CC2C(=O)Nc2cc(C)on2)cc1 (stereo not drawn)	82.8*	-0.25	0.2	0.2	84.6*
CN(C)/C=N/c1c(C#N)cnn1-c1ccccc1	46.4	-0.04	1.2	0.5	-15.5
CC(NCc1ccc2c(c1)OCO2)C(=O)NC1CCCc2ccccc21 (stereo not drawn)	49.8	2.3	0.9	0.5	7.0
CSCCC(NC(C)=O)C(=O)Oc1ccc2c3c(c(=O)oc2c1)CCCC3 (stereo not drawn)	15.0	0.4	2.8*	0.8	-180.9
CCOC(=O)/N=C(/NC(=O)Nc1ccc(C(=O)OCC)cc1)OC	-1.0	1.18	1	1	3.4
CC(C(=O)N1CCC(C(N)=O)CC1)N(c1ccc(Oc2ccccc2)cc1)S(C)(=O)=O (stereo not drawn)	-4.7	0.47	0.8	1	21.2
CCc1ccc2[nH]c(=O)c(CN(Cc3ccc4c(c3)OCO4)Cc3nnnn3C3CCCC3)cc2c1	30.4	-0.08	0.4	0.7	60.5*
O=C(COc1ccccc1)Nc1ccc(S(=O)(=O)NCc2ccco2)cc1	17.4	1.43	0.5	0.8	50.8*
Cc1cc(C)nc(SCc2nnc(SCc3ccccc3Cl)o2)n1	77.6*	-1.84	1.3	0.2	-28.6
CCOC(=O)c1oc2ccccc2c1NC(=O)c1cccc(OC)c1OC	67.1*	-1.52	0.3	0.3	65.8*
O=C(Cc1ccccc1)Nc1ccc(N2CCOCC2)cc1N1CCOCC1	29.2	0.83	0.8	0.7	16.5
Cc1ccc(S(=O)(=O)N(CC(=O)O)Cc2ccccc2F)cc1	-1.8	0.29	0.5	1	51.3*
CCOC(=O)C1=C(C)NC2=C(C(=O)CC(C)(C)C2)C1c1cccc(C)n1 (stereo not drawn)	54.7*	0.31	0.8	0.5	16.5
Cc1cc(N2C3CCC2CC(O)(c2ccc(F)cc2)C3)nc(-c2ccccc2)n1 (stereo not drawn)	93.7*	-3.07*	0	0.1	100.0*
